# MARV entry inh = blocks Marburg virus binding to or entry into cells. Marburg virus pseudotyped entry inhibition, cell reporter. Potency, µM (doses to about 37.8 µM), hits mostly inhibitors. hit rate 1.8% among 300,000; calls by dose curve; tested in HEK293 cells
# HCMV inh = blocks human cytomegalovirus replication; hit rate 4.5% among 410,000; activity change, negative = inhibition, % at 57.5 µM; HFF cells, HCMV-luciferase reporter, 72 h; hits give low values; in the data active = activity change below about -60%; inconclusive = no clear call, values can overlap the other calls; inactive = above about -39%
#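 Two compound doses tested in HFFs infected with HCMV-luciferase, MOI 1 PFU/cell, 72 h at 37C. Lysate luminescence read with OneGlo; data normalized against buffer-only and 10uM Salinomycin inhibitor controls.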
# LASV entry inh = Lassa virus entry inhibition | Lassa virus pseudotype entry inhibition, cell reporter | Potency, µM (series often up to 37.9 µM), usual class: inhibitors | hit rate 1.2% among 300,000; calls by dose curve; tested in HEK293 cells; note: nearly all actives have a fitted effect of over 50% in size
# Pf growth 96h = P. falciparum growth inhibition at 96 hour, primary screen for plastid delayed-death inhibitors. P. falciparum luciferase reporter growth, 96 h. hit rate 6.9% among 320,000. AID 504834. Potency, µM (titrated, usually from 28.7 µM), hits mostly inhibitors
#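 P. falciparum expressing integrated firefly luciferase, in erythrocytes at 2% hematocrit, 0.05% parasitemia, incubated with compounds 96 h at 37 C, 5% CO2. Growth inhibition read as loss of luminescence; two-generation exposure targets delayed-death apicoplast inhibitors.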
# HCV inhibitor = inhibitors of hepatitis C virus infection; Potency, µM (titrated, usually from 41.8 µM), most hits filed as inhibitors; hit rate 3.4% among 340,000; Huh7.5.1 HCVcc-Cre infection, luciferase reporter, 44 h
#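 Compounds are dispensed onto cells plated 4 h earlier at 1,000 per well, with HCVcc-Cre virus (about 0.5 moi) added next. Following 44 h of culture, luminescent signal is measured for 15 sec after 15 min with substrate at room temperature.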
# Pf growth 48h = P. falciparum growth inhibition at 48 hours (one generation); Potency, µM (titrated, usually from 28.7 µM), hits mostly inhibitors; AID 504832; P. falciparum luciferase growth in erythrocytes, 48 h; hit rate 5.9% among 310,000
#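 Parasite viability was followed by luminescence of a genomically integrated firefly luciferase. Cultures held 0.1% parasitemia at 2% hematocrit (final), incubated under 5% CO2 at 37 C.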
# Numbers stand for hits; - = inactive; ? = inconclusive; . = no result given; ! = repeats disagree; [ ] = remark or other dose. A selection: hits, their analogues and other compounds. The true share with any hit is near 14%. Unless noted, calls come from the whole dose curve; as a rule, active = well fitted inhibition curve with a large enough effect; inconclusive = small, poorly fitted or top-dose-only effect, or another doubt; inactive = no such curve, though single readings can be large or run the other way.
SMILES,MARV entry inh,HCMV inh,LASV entry inh,Pf growth 96h,HCV inhibitor,Pf growth 48h
O=C(CCCn1c(=O)c2ccccc2n(CC(=O)NCc2ccco2)c1=O)NCc1ccco1,?,-,-,-,-,-
Cc1cc(C)n(-c2nc(NCCCO)c3c4c(sc3n2)CCCC4)n1,?,.,-,-,7.08µM,.
CCC(Sc1nc(-c2ccccc2F)nc2c1Cc1c(CO)cnc(C)c1O2)C(=O)Nc1cc(C)ccc1C (stereo not drawn),.,-,-,.,.,.
COc1cccc(CNCC(O)(c2ccc(Cl)cc2)c2ccc(Cl)cc2)c1,18.3µM,-,-,1.31µM,-,6.57µM
CN1CCN(S(=O)(=O)c2ccc(C#N)cc2)C(c2ccccc2)C1 (stereo not drawn),.,-,.,-,-,-
Cc1cccc(CNC(=O)CCCN2C(=O)CCn3nc(-c4cccn4C)cc32)c1,.,-,-,.,.,.
CCOC(=O)Cn1nnc(-c2ccc(OCC(C)C)cc2)n1,-,-,-,.,-,-
CCOC(=O)c1ccc(N/C=C/C(=O)c2ccc(OC)c(OC)c2)cc1,-,?,-,-,-,-
COc1ccc(-n2cc(C(=O)NCCc3cc(OC)ccc3OC)c3ccccc3c2=O)cc1,.,-,-,.,.,.
CCOc1ccc(C(NC(C)=O)c2ccc(OC)c(OC)c2)cc1 (stereo not drawn),-,-,-,1.5µM,-,-
Cc1ccc(NC(=O)O/N=C/c2ccc(F)cc2)cc1,.,-,.,5.9µM,-,-
CC(=O)NC(c1cccc([N+](=O)[O-])c1)c1c(OC(C)=O)ccc2ccccc12 (stereo not drawn),?,-,-,.,-,.
COc1ccccc1CNC(=O)c1ccc2ccccc2n1,-,-,.,?,?,?
Cc1ccccc1-n1c(SCc2cc(=O)n3ccccc3n2)nc2[nH]ncc2c1=O,-,-,-,13µM,-,?
COc1cc(OC)c(OC)cc1CNC(=O)c1cc(S(=O)(=O)N(C)c2ccccc2OC)ccc1C,.,-,.,.,?,.
O=C(Nc1cc(S(=O)(=O)N2CCCCC2)ccc1N1CCCCC1)c1ccncc1,.,-,.,8.3µM,-,9.3µM
Cc1cnc(Nc2nc3ccccc3o2)nc1C(=O)Nc1cccc(C(F)(F)F)c1,-,-74,-,-,6.3µM,?
c1ccc(-c2csc(-c3cccnc3)n2)cc1,-,-,-,-,-,-
COc1cc(C(=O)OCc2csc(CC(=O)Nc3ccccc3C)n2)ccc1OCC(C)C,?,-,-,9.28µM,?,13.1µM
CC(=O)c1cccc(S(=O)(=O)N2CCN(CCOc3ccccc3)CC2)c1,.,-61.3,.,-,?,-
O=C(O)c1cnn(-c2nc(-c3cccc(F)c3)cs2)c1C(F)(F)F,-,?,-,-[1.15 µM],-,?
CC(C)=CCC/C(C)=C/CNC(=O)C[C@H]1C[C@H](C(=O)N2CCOCC2)[C@@]2(C)c3[nH]c4ccc(Cl)cc4c3CCN2C1=O,-,-86,.,.,-,.
O=C(O)CC(Cc1ccc(Cl)cc1)C(=O)Nc1cc(Cl)ccc1Cl (stereo not drawn),-,-,-,-,-,-
O=C(NCc1ccc2[nH]c3c(c2c1)CCCC3)c1ccc(S(=O)(=O)N2CCCC2)cc1,-,-79,?,13µM,?,-
CS/C(=N\S(=O)(=O)c1cccs1)NC(=O)CSc1nc2ccccc2s1,?,-,-,6.57µM,-,.
SMILES,MARV entry inh,HCMV inh,LASV entry inh,Pf growth 96h,HCV inhibitor,Pf growth 48h
Nc1cc2c(cc1Cl)-c1ccc([N+](=O)[O-])cc1C2=NO,?,?,-,.,5.6µM,.
Cc1cccc(C)c1NC(=S)N(CCN(C)C)Cc1cccs1,?,-,-,?,-,-
COc1cccc(C(=O)OCC(=O)N2CCc3ccccc32)c1OC,?,-98.5,-,-,?,-
Cc1ccccc1OCC(O)Cn1c(=N)n(Cc2ccccc2)c2ccccc21 (stereo not drawn),?,-74,?,-,?,?
O=C(CSc1nc(=O)[nH]c2c1CCCC2)NCc1ccccc1Cl,.,-,-,.,.,.
Cc1c(C(=O)N/N=C/C(C)C)[nH]c2ccc([N+](=O)[O-])cc12,-,-75,?,-,-,-
COc1ccc(CCNC(=S)c2ccccc2)cc1OC,-,?,.,5.2µM,8.9µM,4.7µM
O=C(O)c1ccc(NC(=O)c2cn(-c3ccccc3)nc2-c2ccc(F)cc2)cc1,-,-,-,-,-,-
CCc1ccc(NC(=O)CC2C(=O)N(c3ccc(F)cc3)C(=O)N2Cc2ccc(F)cc2)cc1 (stereo not drawn),.,-,-,.,.,.
COc1ccc(CNC(=O)C(c2ccncc2)N(C(=O)Cc2cccs2)c2ccccc2)cc1 (stereo not drawn),?,-,-,13.1µM,-,-

# Source: PubChem (National Center for Advancing Translational Sciences (NCATS))
